# The list is not random: actives were taken first. Their share in the collection is about 4.7%.
# TRHR PAM: qHTS for Small Molecule Agonists and Allosteric Enhancers of Human TRH Receptor: Primary Screen for Enhancers; TRHR cells, fluo-8 calcium fluorescence, EC20 TRH enhancement; Thyrotropin-releasing hormone receptor (Homo sapiens), P34981; 360,000 tested, 0.66% active; enhancement, % at 2 µM; in the data active = enhancement above about 30%; also: 0% is about no effect
#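 TRHR-expressing cells loaded with fluo-8 calcium dye were read kinetically (ex 480/em 530) during compound addition, then stimulated with an EC20 of TRH (10 nM final). Enhancement of the Gq-mediated intracellular calcium response was scored.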
# D1 agonist: Allosteric Agonists of the Human D1 Dopamine Receptor: qHTS | HEK293 T-REx D1 cells, calcium flux, agonist mode | activation, % at 2 µM | 360,000 tested, 1% active; also: 0% is about no effect
# Target sequence (P21728 whole entry, looked up): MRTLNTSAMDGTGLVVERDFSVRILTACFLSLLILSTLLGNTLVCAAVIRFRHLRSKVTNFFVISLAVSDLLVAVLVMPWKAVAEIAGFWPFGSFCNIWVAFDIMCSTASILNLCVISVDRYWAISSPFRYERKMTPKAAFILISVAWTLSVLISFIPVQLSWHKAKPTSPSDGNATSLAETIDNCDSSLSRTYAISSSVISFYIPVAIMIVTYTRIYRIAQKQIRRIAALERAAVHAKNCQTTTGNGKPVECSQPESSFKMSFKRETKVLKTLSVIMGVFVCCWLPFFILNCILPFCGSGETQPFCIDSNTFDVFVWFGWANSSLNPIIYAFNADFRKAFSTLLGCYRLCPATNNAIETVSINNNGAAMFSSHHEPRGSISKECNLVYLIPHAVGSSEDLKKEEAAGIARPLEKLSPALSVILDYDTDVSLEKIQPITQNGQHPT
#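 Inducible HEK293 T-REx D1 cells, force-coupled to calcium signalling, were plated at 4000 cells/well with tetracycline and held overnight at 30 C. After no-wash calcium dye loading, compound-evoked calcium rise over 180 s flagged agonists.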
# D1 antagonist: Antagonist of Human D 1 Dopamine Receptor: qHTS. HEK293 TREx D1 cells, calcium flux, dopamine EC80; active compounds read low. 360,000 tested, 3.2% active. activity change, negative = inhibition, % at 10 µM. AID 504652, 2011. D(1A) dopamine receptor (Homo sapiens), P21728; in the data active = activity change below about -30%; also: % is scaled to controls: 0 for no effect and ±100 for the full control effect
#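 Antagonism measured as reduced calcium response to an EC80 dopamine addition following 180 s compound pre-read; cells were inducible HEK293 Trex D1 plated overnight at 30 C, read kinetically at 1 cycle/sec.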
# TRHR agonist: qHTS for Small Molecule Agonists and Allosteric Enhancers of Human TRH Receptor: Primary Screen for Agonists. TRHR cells, calcium flux fluo-8, FDSS agonist mode. activation, % at 2 µM. 360,000 tested, 0.18% active; also: 0% is about no effect
#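 Read-out: compound-evoked intracellular calcium rise in TRHR cells, fluo-8 dye, kinetic FDSS fluorescence at 1 s/cycle following a 10-cycle baseline. Cells cultured overnight before dye loading (30 min–1.5 h, RT).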
# D1 potentiator: Potentiators of Human D1 Dopamine Receptor: qHTS; D(1A) dopamine receptor (Homo sapiens), P21728; HEK293 TREx D1 cells, calcium flux, dopamine EC20 potentiation; potentiation, % at 10 µM; 360,000 tested, 0.036% active; AID 504651, 2011; in the data active = potentiation above about 30%; also: 0% is about no effect
# * hit, by the source's call; . = not tested or not shown; ! = not confirmed by another sample. Rule as the data show it, unless noted: active = activation above about 30%; inactive = the rest.
SMILES,TRHR PAM,D1 agonist,D1 antagonist,TRHR agonist,D1 potentiator
COCCn1c(SCC(=O)c2c(N)n(C3CC3)c(=O)[nH]c2=O)nc2ccccc21,-2,1,-41*,0,-4
COc1cccc(CNS(=O)(=O)c2ccc3c(c2)N(C(C)=O)CCO3)c1,-23,0,-90*,0,-8
CCOC(=O)c1c(NC(=O)/C=C/c2ccc(OCC)cc2)sc2c1CCCC2,1,2,-10,0,4
COc1cccc(-c2nc(CSCC(=O)NCCc3ccc(Cl)cc3)c(C)o2)c1,28,48*,-36*,0,4
CCn1c(=O)c2c(nc3n2CCCN3c2cccc(C)c2)n(C)c1=O,1,1,-31*,-1,2
COC(=O)Cc1c(C)c2ccc(OCC(=O)N(C)C)cc2oc1=O,30*,4,-3,1,-2
O=C(NC1CCN(Cc2ccc(Cl)c(Cl)c2)CC1)c1ccccc1,-2,6,-33*,0,-6
C=CCNCCCCOc1cccc(Br)c1,-1,32*,-4,-1,-1
CCOC(=O)CCP(=O)(O)C(O)c1ccc(OC)cc1 (stereo unspecified),-1,1,-1,2,-3
O=C(c1ccccc1)c1ccc2c(c1)OCCCO2,-7,1,-40*,-1,-3
CC(C)S(=O)(=O)c1csc(C(=O)Nc2ccc(F)cc2)c1N,0,1,-56*,0,-18
CCC(Sc1nnc(-c2ccc(OC)c(OC)c2)c(-c2ccc(OC)c(OC)c2)n1)C(=O)NC1CCCC1 (stereo unspecified),-1,0,6,-1,-2
COc1cc(-c2nc3ncccn3c2Nc2ccc(C)cc2C)ccc1O,-3,29,-9,-1,0
CN(C)CCNS(=O)(=O)c1ccc(N2CCN(c3ccc(F)cc3)CC2)c([N+](=O)[O-])c1,12,59*,-49*,2,-8
Cc1ccc(C)c(NC(=O)CSc2ccc(-c3ccco3)nn2)c1,4,1,10,-2,-8
Cn1cc(S(=O)(=O)c2ccccc2)c(=O)c2cc(F)c(N3CCOCC3)cc21,3,10,-85*!,1,-5
Cc1ccc2cccc(NC(=O)c3ccc(-c4cccc(Cl)c4)o3)c2n1,0,0,4,4,2
COc1cccc2cc(C(=O)NC(C)c3ccccc3)c(=O)oc12 (stereo unspecified),-2,-1,-1,0,-8
O=C(Oc1ccc(OC(=O)C2CCC2)cc1)C1CCC1,-1,2,-36*,0,0
Cc1cccc(/C=c2\s/c(=C\C(=O)C(C)(C)C)[nH]c2=O)c1,6,1,-13,0,3
Cc1ccc(NC2=C(Cl)C(=O)OC2OC(=O)c2ccco2)cc1 (stereo unspecified),-5,4,-21,0,-1
Cc1noc(C)c1COc1ccccc1C(=O)N(C)Cc1ccc(C(C)(C)C)cc1,-9,13,-36*,2,-11
Cc1ccc(-n2ncc3c(SCC(=O)NNC(=O)C(C)C)ncnc32)cc1,3,2,-54*,0,-5
CCC(=O)N1CCN(c2ccc(NC(=O)c3cc4ccccc4o3)cc2Cl)CC1,13,4,-23,-1,-6
O=C(COc1cc2oc(=O)c3c(c2cc1Cl)CCC3)NCc1ccccn1,-1,3,8,1,-5
SMILES,TRHR PAM,D1 agonist,D1 antagonist,TRHR agonist,D1 potentiator
Cc1ccc(OCC(=O)N(C)CC(=O)N(CC(C)C)c2c(N)n(CC(C)C)c(=O)[nH]c2=O)c(C)c1,-3,1,-31*,0,-3
N#CCCn1nc(-c2ccc([N+](=O)[O-])cc2)cc1Nc1ccccc1NC(=O)C(F)(F)F,6,31*,-27,1,-8
O=C(CN(Cc1ccccc1)C(=O)CCC(=O)Nc1nccs1)NCc1ccc(F)cc1,0,0,-5,0,-6
Cc1c(C(=O)OC(C)C)sc(NC(=O)C2c3ccccc3Oc3ccccc32)c1C(=O)OC(C)C,17,2,6,2,-2
CCSC1=C(C#N)C(c2ccc(F)cc2)CC(=O)N1 (stereo unspecified),-5,1,-32*,-1,-6
COc1ccc(NC(=O)CN2CCC(C(N)=O)(N3CCCCC3)CC2)c(OC)c1,-5,0,-37*,0,-8
CCOC(=O)/C(C#N)=C/C=C1\C=Cc2ccccc2N1CC,-3,11,11,5,-2
COc1ccc(OC)c(-c2csc(NC(=O)COC(=O)C3(C)CC3(Cl)Cl)n2)c1 (stereo unspecified),3,2,-48*,0,-6
C=C(C)C1CC=C(C)/C(=N/NC(=O)c2ccoc2C)C1 (stereo unspecified),-1,1,-15,0,-6
CC(C)C[C@H]1CN=C(Nc2ccccc2)N1CCc1ccc(F)cc1,-21,234*,-32*,39*,1
Cc1ccc(C(=O)Nc2cccc(C(=O)OCc3cc(=O)n4c5c(sc4n3)CCCC5)c2)cc1,4,2,-1,-1,0
CN(C)CC(CCC(CN(C)C)C(=O)c1ccccc1)C(=O)c1ccccc1 (stereo unspecified),2,3,6,1,0
Cc1ccc(Nc2nc(N3CCOCC3)c3ccccc3n2)cc1,4,1,-60*,0,-13
O=C(CCc1ccccc1)NC(=S)Nc1ccccc1Br,0,1,.,1,-5
O=C(Nc1cccc(S(=O)(=O)NC2=NCCC2)c1)c1ccc(=O)[nH]c1,-2,3,-12,1,-2
CC(C)C[C@H](NC(=O)N1CC(=O)Nc2ccccc21)C(=O)N[C@H](C(=O)O)c1ccccc1,33*,0,-27,0,-1
Cc1ccc(-n2ncc3c(NCCCc4ccccc4)ncnc32)cc1C,0,3,-17,0,-2
CN1CCN(CCCNC(=O)c2ccc(/C=C3\Oc4ccccc4N(Cc4ccccc4F)C3=O)cc2)CC1,0,103*,-47*,-1,-10
CN(C)S(=O)(=O)c1cccc(NC(=O)COC(=O)CCOc2ccccc2)c1,33*,8,-10,0,-5
Nc1ccccc1C(O)(Cc1ccccc1)c1ccccc1 (stereo unspecified),11,2,-6,0,-6
CN(C)CCCNS(=O)(=O)c1ccc(Oc2ncc(C(F)(F)F)cc2Cl)cc1,5,61*,-17,-1,-7
